VDR inhibitor: Inhibitors of the vitamin D receptor (VDR): qHTS; Vitamin D3 receptor (Homo sapiens), P11473; VDR-SRC2-3 peptide fluorescence polarization, 2 h; Potency, µM, inactives show max response, negative = inhibition, usual class: inhibitors; 400,000 compounds, 0.93% hits; also: % is scaled to controls: 0 for no effect and ±100 for the full control effect
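Fluorescence polarization assay of small-molecule disruption of VDR binding to coregulator peptide SRC2-3. Compounds and controls pin-transferred, then read after 2 h incubation at ambient room temperature.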
JMJD2A Tudor: qHTS Assay for Inhibitors of JMJD2A-Tudor Domain; Lysine-specific demethylase 4A (Homo sapiens), O75164; AlphaScreen JMJD2A-Tudor / H3K4me3 peptide binding; Potency, µM (titrated, usually from 114 µM), without a hit: at the top dose activity change, negative = inhibition, hits mostly inhibitors; 390,000 compounds, 4.4% hits; AID 504339, 2011; also: % is scaled to controls: 0 for no effect and ±100 for the full control effect; nearly all actives have a fitted effect of over 50% in size
L3MBTL1 inh: qHTS Assay for the Inhibitors of L3MBTL1; 230,000 compounds, 0.66% hits; Lethal(3)malignant brain tumor-like protein 1 (Homo sapiens), Q9Y468; Potency, µM (series often up to 57.1 µM), for the others: top-dose activity, negative = inhibition, actives largely listed as inhibitors; AlphaScreen L3MBTL1–H3K9me1 peptide binding; AID 485360, 2010; also: % is scaled to controls: 0 for no effect and ±100 for the full control effect; nearly all actives have a fitted effect of over 60% in size
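Displacement of a biotinylated histone H3(1-15) peptide monomethylated at Lys9 (75 nM) from L3MBTL1 (50 nM) was measured by AlphaScreen after a 30 min room-temperature compound incubation; cefsulodin titration served as intraplate control.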
PLK1 PBD block: qHTS for Inhibitors of PLK1-PDB (polo-like kinase 1 - polo-box domain): Primary Screen; Plk1 PBD binding of FITC phosphopeptide, fluorescence polarization; Serine/threonine-protein kinase PLK1 (Homo sapiens), P53350; Potency, µM, inactives show max response, negative = inhibition, usual class: inhibitors; 360,000 compounds, 2.8% hits; also: series mostly up to about 57 µM; % is scaled to controls: 0 for no effect and ±100 for the full control effect; nearly all actives have a fitted effect of over 65% in size
BAZ2B inh: qHTS Assay for Inhibitors of BAZ2B; Bromodomain adjacent to zinc finger domain protein 2B (Homo sapiens), Q9UIF8; AlphaScreen BAZ2B-H3K14Ac peptide displacement; Potency, µM (series often up to 114 µM), for the others: at the highest dose activity change, negative = inhibition, most hits filed as inhibitors; 360,000 compounds, 4.4% hits; AID 504333, 2011; also: % is scaled to controls: 0 for no effect and ±100 for the full control effect; nearly all actives have a fitted effect of over 60% in size
Target sequence (Q9UIF8 whole entry, looked up, the tested form may be a part): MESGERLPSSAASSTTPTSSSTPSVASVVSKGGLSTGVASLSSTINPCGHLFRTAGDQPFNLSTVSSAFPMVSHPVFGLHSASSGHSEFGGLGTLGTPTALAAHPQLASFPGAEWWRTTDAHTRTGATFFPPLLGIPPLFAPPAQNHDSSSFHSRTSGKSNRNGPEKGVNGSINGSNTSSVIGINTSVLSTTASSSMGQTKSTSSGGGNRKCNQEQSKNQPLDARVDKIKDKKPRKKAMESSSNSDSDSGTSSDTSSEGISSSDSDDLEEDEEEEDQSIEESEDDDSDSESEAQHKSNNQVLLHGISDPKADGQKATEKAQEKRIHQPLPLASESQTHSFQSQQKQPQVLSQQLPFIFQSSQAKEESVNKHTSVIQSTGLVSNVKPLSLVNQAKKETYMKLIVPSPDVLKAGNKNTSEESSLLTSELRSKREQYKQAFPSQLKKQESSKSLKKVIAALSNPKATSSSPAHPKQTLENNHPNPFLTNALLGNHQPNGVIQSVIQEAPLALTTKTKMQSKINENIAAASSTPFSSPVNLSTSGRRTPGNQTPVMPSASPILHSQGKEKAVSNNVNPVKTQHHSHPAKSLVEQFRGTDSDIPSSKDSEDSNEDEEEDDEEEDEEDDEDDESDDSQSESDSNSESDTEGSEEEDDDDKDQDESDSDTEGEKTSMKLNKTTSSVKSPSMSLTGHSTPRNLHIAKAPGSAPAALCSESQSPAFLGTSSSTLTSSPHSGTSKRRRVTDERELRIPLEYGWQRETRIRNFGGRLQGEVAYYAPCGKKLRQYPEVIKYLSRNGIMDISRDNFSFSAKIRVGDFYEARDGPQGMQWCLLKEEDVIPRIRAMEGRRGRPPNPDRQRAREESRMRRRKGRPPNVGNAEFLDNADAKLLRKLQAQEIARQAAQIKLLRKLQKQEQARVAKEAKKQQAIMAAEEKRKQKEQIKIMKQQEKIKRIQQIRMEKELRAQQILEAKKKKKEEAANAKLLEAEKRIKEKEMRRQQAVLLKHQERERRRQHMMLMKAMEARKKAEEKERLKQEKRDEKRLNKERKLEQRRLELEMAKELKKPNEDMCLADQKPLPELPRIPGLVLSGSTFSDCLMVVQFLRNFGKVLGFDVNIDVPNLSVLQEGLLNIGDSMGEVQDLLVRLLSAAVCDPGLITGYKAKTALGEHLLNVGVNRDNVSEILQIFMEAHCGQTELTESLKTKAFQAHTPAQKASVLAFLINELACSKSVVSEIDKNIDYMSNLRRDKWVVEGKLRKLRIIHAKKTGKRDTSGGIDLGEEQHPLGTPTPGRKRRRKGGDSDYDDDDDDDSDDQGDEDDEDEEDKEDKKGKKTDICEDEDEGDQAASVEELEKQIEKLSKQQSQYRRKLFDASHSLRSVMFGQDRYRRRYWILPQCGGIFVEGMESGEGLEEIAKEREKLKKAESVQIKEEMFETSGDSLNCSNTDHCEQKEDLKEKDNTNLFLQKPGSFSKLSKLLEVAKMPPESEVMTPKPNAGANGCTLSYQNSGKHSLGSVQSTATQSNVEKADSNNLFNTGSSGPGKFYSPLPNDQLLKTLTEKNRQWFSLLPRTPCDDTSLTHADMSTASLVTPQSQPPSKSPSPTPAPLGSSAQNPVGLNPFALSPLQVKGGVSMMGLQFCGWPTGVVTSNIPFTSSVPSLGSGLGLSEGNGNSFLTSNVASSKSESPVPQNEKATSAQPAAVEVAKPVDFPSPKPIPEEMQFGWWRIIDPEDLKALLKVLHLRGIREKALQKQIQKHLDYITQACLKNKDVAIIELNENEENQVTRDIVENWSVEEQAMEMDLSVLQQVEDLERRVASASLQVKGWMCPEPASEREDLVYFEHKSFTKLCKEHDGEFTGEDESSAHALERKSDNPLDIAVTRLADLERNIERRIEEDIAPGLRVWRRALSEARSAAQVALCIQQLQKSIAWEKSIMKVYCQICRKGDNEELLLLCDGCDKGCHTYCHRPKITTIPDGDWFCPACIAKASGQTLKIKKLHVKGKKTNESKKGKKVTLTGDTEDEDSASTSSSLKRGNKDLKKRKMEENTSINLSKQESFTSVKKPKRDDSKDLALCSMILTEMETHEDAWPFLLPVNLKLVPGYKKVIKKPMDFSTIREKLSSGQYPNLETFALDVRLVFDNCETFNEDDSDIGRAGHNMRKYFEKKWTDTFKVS
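AlphaScreen luminescence quantifies BAZ2B engagement of H3K14Ac peptide; the protein and biotinylated peptide are both at 50 nM final, buffer PBS pH 7.4 with 0.01% Tween-20, all steps at room temperature.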
HP1b binding inh: HTS for Inhibitors of HP1-beta Chromodomain Interactions with Methylated Histone Tails. Chromobox protein homolog 1 (Homo sapiens), P83916. Potency, µM (highest dose often 114 µM), without a hit: at the highest dose activity change, negative = inhibition, hits mostly inhibitors. AID 540317, 2011. 390,000 compounds, 0.56% hits. AlphaScreen HP1-beta / biotin-H3K9me3 peptide binding; also: nearly all actives have a fitted effect of over 70% in size
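Compound inhibition of the preformed complex between 50 nM HP1-beta and 50 nM biotinylated H3K9me3 peptide was read by AlphaScreen. Buffer was PBS pH 7.4 with 0.01% Tween-20. Incubations ran 30 min at room temperature, with 10 ug/mL donor/acceptor beads.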
* marks the source's active call; other numbers are inactive results; ? = inconclusive; nt = no result given; [ ] = dose if it differs, or a comment. An excerpt weighted towards active compounds, which were near 6.9% of everything screened. Calls follow the shape of the dose curve; as a rule, active = well fitted curve in the direction sought with a large enough effect; inconclusive = small, poorly fitted or top-dose-only effect, or another doubt; inactive = no such curve, though single readings can be large; an effect the other way counts as inactive or inconclusive. Potency is read from the fitted curve at half-maximal effect.

SMILES	VDR inhibitor	JMJD2A Tudor	L3MBTL1 inh	PLK1 PBD block	BAZ2B inh	HP1b binding inh
CCOc1cc(N2CCOCC2)c(OCC)cc1NS(=O)(=O)c1ccc(Cl)s1	-3%	?	?	-6%	50µM*	-2%
O=C(Nc1nc(-c2ccc(Cl)cc2)cs1)c1cccnc1	-19%	-22%[11.4 µM]	nt	12µM*	-8%	?
CC(=O)Nc1ccc(/C=C/c2nc3ccccc3[nH]c2=O)cc1	9%	-6%	nt	13%	1%	28%
C/C=C/c1ccc(OCCN2CCc3ccccc3C2)c(OC)c1	-15%	0.89µM*	-1%	-1%	?	?
Cc1cccc(-n2ccnc2SCC(=O)Nc2nccs2)c1C	-17%	5%[11.4 µM]	-6%	27µM*	-37%	-30%
CCOc1cc(/C=C(/NC(C)=O)C(=O)O)cc(Cl)c1OCc1cccc(Br)c1	6%	?	1%	?	50µM*	3%[57 µM]
S=c1[nH]nc(-c2ccc(Cl)cc2)n1-c1ccc(Cl)cc1	-13%	-29%	-2%	?	?	13%
COc1cc(CC2COC(c3ccc(O)c(OC)c3)C2COC(C)=O)ccc1O (stereo not drawn)	6%	50µM*	nt	-29%	40µM*	?
Cc1ccc(NS(=O)(=O)c2cc3c(cc2-c2ccsc2)NC(=O)CO3)cc1C	nt	-29%	nt	nt	nt	nt
CC1=NN(c2ccccc2)C(=O)C1N=Nc1ccccc1 (stereo not drawn)	-8%	?	-28%	-2%	3.2µM*	?
CCN1C(=O)[C@@H]2[C@@H](c3ccc(-c4ccc(F)cc4)c(OC)c3)N3CCC[C@@]3(C(=O)OC)[C@@H]2C1=O	-11%	?	-8%	-3%	nt	28%
CC(C)(C)CC(=O)Nc1nn[nH]n1	-12%	56µM*	1%	-12%	79µM*	-23%
Nc1nc(-c2ccccn2)nc(N)c1Cc1ccc(Cl)cc1Cl	20%	89µM*	3.5µM*	-13%	7.9µM*	34%
S=c1[nH]nc(-c2cccnc2)n1C1CCCCC1	0%	5µM*	9%	-4%	4%	26%
Cc1ccn2c(Nc3ccc4c(c3)OCCO4)c(-c3ccc(C)o3)nc2c1	-9%	45µM*	nt	nt	32µM*	-7%
CCC(CC)NC(=O)/C=C/c1ccccc1Cl	50µM*	?	-2%	30µM*	13%	?
Cc1cnc(NC(=O)NCC2CCCC(CNC(=O)Nc3ncc(C)s3)C2)s1 (stereo not drawn)	-12%	?	nt	-12%	32µM*	-19%
COc1cc(Cl)c(C)cc1NC(=O)c1cn(C2CCCC2)c(=O)c2c1c1ccccc1n2C	-1%	-10%	nt	nt	-9%	20%
CC(=O)N1CCN(c2nc(-c3ccco3)c3c(c2C#N)CC(C)(C)SC3)CC1	-9%	-15%[11.4 µM]	-2%	-29%	-7%	33%
C=Cc1ccc(CN2CCCN(Cc3ccc(Cl)cc3)S2(=O)=O)cc1	?	-16%	nt	15µM*	5%	86%
COc1ccc(OCC(=O)NC(=S)NNC(=O)COc2ccc(Br)cc2Cl)cc1	?	8.9µM*	5%	24µM*	-8%	?
CCCCNC(=O)c1ccccc1Cl	-2%	-1%	nt	-1%	1%	34%
Cc1cccc(N2CCN(C(=S)c3ccc(-c4ccccc4[N+](=O)[O-])o3)CC2)c1	-11%	8.9µM*	?	?	10µM*	16µM*
CC1=NN(c2ccccc2)C(=O)/C1=C/C=C/C=C/N(C)C	-5%	?	nt	42%	13µM*	?
CCOC(=O)c1c(C)c(-c2ccccc2)n(CC(=O)NCCc2ccc(C)cc2)c1C	-14%	0%	nt	nt	2%	21%
SMILES	VDR inhibitor	JMJD2A Tudor	L3MBTL1 inh	PLK1 PBD block	BAZ2B inh	HP1b binding inh
CCSc1nnc(NC(=O)[C@H](C)NC(=O)c2ccccc2Cl)s1	-25%	-5%	10%	-9%	-14%	13%
CN(C)c1ccc(CN(Cc2ccco2)C(=O)COc2ccc(F)cc2)cc1	16%	45µM*	nt	nt	28µM*	?
CC(C)(C)OC(=O)Cc1nnc(-c2nc3ccccc3[nH]2)o1	nt	-14%	nt	nt	nt	nt
CN1CC=C2C(C#N)=C(N)C(C#N)(C#N)[C@H](c3cccs3)[C@H]2C1	?	-11%	-9%	21µM*	-5%	31%
CCc1ccc(NCCC(=O)c2ccc(Br)cc2)cc1	7%	-3%	-11%	-7%	3%	1%
COc1ccc2sc(N(CCCN(C)C)C(=O)c3ccc(S(=O)(=O)N4CCCC4)cc3)nc2c1	-7%	-23%	-7%	-9%	-15%	11%
CCN(CC)CCN1C(=O)C(O)=C(C(=O)c2cccs2)C1c1ccccn1 (stereo not drawn)	-2%	?	nt	-2%	50µM*	21%
CCCCCOCC1CC(C/C(C)=N/NC(N)=S)C(=O)O1 (stereo not drawn)	-27%	?	5%	27µM*	-3%	-11%
C[N+](C)(C)CCO	5%	nt	nt	nt	nt	nt
O=C(O)CCCCN1C(=O)/C(=C\c2ccc(OCc3ccccc3)c(OCc3ccccc3)c2)SC1=S	8%	18µM*	nt	?	32µM*	?
CN(C)c1ncc2nc(-c3ccc(Cl)cc3)c(=O)n(C[C@H]3CCCO3)c2n1	-9%	nt	nt	nt	nt	nt
Cc1ccc(C)c(-n2c3nc(=O)[nH]c(=O)c-3cc3cc([N+](=O)[O-])ccc32)c1	?	?	?	7.5µM*	-28%	-20%
Cc1ccccc1Nc1c(-c2ccco2)nc2c(C)cccn12	-8%	?	nt	nt	25µM*	?
C/C=C/c1ccc(OCCCCOc2c(OC)cccc2OC)c(OC)c1	-19%	29%	26%	-7%	42%	129%
COc1ccc(C(C)=O)cc1Cn1c(C)c(C(=O)NCC(C)C)sc1=O	nt	nt	nt	-1%	nt	nt
Clc1ccccc1-c1nn2c(-c3ccncc3)nnc2s1	?	?	5%	24µM*	0%	?
Cc1ccc(-c2cnc(SCC(=O)N3CCCc4ccccc43)n2C)cc1	-1%	?	?	1%	28µM*	?
COc1ccc(C2Nc3ccccc3NC3=C2C(=O)CC(C)(C)C3)cc1O (stereo not drawn)	?	13µM*	-4%	3.8µM*	-1%	-5%
CCc1ccc(-n2c3nc(=O)[nH]c(=O)c-3cc3c(C)nn(-c4ccccc4)c32)cc1	-24%	-7%	nt	nt	nt	20%
CCC(Cc1c(I)cc(I)c(O)c1I)C(=O)O (stereo not drawn)	32µM*	nt	nt	nt	nt	nt

Source: PubChem
